# Measurements: ChEMBL document CHEMBL2218924, “A broad activity screen in support of a chemogenomic map for kinase signalling research and drug discovery” (Biochem J, 2013)
# Assays:
# [1] = target: T1, Ephrin type-B receptor 1 (Homo sapiens) (UniProt P54762); conditions: at 10 µM
# T1 sequence (whole entry): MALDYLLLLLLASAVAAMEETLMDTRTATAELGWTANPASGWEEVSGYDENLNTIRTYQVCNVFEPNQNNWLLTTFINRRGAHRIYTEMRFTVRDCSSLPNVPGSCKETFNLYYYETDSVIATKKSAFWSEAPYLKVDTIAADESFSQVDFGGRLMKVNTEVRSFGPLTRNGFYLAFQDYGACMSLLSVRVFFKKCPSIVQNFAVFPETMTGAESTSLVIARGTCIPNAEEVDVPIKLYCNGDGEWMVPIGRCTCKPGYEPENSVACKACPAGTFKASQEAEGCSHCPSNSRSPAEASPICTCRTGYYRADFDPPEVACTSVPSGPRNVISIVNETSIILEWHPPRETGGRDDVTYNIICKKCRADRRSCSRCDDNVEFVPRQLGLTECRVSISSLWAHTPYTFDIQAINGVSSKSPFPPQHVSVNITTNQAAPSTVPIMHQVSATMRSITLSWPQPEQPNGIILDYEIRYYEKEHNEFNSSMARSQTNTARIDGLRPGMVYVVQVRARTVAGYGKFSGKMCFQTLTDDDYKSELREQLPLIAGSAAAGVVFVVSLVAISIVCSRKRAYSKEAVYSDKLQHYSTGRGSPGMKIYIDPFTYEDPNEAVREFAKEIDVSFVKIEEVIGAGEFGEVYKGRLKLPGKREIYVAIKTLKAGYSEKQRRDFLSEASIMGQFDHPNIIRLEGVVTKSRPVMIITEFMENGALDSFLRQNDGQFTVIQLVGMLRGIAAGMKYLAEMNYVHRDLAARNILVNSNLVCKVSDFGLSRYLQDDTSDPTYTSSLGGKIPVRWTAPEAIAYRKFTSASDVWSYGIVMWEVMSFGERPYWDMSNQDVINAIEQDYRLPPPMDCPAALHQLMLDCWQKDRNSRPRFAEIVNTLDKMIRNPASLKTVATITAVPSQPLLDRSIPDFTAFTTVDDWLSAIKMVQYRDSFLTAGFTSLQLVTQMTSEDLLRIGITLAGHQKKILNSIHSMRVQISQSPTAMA
# [2] = target: T2, Ephrin type-B receptor 2 (Homo sapiens) (UniProt P29323); conditions: at 1 µM
# T2 sequence (whole entry): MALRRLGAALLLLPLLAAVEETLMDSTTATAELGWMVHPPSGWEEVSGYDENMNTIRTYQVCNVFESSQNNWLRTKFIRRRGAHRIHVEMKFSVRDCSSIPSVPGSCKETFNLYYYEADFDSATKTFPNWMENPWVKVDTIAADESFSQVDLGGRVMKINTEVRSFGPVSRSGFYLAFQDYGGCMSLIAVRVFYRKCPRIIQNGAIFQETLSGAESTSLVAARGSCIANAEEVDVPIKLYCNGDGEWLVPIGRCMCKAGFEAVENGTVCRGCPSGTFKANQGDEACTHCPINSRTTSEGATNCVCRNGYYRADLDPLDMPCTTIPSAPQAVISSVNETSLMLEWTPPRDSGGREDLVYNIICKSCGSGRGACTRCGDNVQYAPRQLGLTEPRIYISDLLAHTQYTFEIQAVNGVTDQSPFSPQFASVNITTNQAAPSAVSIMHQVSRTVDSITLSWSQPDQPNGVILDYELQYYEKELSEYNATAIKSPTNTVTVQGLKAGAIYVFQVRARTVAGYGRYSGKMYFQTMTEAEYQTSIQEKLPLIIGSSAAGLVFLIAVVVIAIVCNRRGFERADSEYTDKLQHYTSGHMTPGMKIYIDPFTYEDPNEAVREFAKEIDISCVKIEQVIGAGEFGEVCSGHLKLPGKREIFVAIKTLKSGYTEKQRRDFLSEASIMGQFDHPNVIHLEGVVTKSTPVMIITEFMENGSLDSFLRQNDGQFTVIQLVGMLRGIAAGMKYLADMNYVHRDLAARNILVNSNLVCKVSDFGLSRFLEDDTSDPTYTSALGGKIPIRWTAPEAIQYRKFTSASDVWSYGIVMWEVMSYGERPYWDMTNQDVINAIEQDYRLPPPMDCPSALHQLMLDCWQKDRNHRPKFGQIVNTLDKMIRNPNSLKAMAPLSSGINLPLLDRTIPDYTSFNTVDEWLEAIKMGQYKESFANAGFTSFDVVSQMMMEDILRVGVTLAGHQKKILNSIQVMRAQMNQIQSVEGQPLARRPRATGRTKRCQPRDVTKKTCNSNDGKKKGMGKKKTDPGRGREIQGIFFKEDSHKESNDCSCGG
# [3] = target: T2, Ephrin type-B receptor 2 (Homo sapiens); conditions: at 10 µM
# [4] = target: T3, Ephrin type-B receptor 3 (Homo sapiens) (UniProt P54753); conditions: at 1 µM
# T3 sequence (whole entry): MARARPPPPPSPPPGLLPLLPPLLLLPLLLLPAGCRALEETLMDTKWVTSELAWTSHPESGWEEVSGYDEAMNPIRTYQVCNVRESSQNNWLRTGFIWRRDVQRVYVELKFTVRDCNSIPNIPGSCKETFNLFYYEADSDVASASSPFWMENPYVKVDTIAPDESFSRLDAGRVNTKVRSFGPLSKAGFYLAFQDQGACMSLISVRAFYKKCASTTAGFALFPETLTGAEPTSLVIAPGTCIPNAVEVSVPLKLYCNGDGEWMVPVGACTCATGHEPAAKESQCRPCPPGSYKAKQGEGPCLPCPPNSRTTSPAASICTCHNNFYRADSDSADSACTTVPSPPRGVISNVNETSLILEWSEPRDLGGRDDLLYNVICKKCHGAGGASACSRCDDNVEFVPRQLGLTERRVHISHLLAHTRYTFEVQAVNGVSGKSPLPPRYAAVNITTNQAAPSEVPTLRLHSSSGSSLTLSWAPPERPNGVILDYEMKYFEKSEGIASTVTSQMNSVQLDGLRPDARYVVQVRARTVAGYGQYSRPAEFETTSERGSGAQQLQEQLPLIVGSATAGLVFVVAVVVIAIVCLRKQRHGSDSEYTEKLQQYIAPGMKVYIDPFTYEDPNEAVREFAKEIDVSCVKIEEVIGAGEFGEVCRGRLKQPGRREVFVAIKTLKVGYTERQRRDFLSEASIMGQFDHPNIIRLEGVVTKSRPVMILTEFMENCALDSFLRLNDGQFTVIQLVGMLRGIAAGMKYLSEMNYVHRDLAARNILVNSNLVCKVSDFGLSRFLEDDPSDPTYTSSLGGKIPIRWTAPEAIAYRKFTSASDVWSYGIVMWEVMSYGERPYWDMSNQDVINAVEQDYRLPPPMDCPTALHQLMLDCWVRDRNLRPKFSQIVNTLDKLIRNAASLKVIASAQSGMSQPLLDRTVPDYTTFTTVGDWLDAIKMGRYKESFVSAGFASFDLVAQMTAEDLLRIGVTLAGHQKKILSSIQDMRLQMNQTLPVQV
# [5] = target: T3, Ephrin type-B receptor 3 (Homo sapiens); conditions: at 10 µM
# [6] = target: T4, Ephrin type-B receptor 4 (Homo sapiens) (UniProt P54760); conditions: at 1 µM
# T4 sequence (whole entry): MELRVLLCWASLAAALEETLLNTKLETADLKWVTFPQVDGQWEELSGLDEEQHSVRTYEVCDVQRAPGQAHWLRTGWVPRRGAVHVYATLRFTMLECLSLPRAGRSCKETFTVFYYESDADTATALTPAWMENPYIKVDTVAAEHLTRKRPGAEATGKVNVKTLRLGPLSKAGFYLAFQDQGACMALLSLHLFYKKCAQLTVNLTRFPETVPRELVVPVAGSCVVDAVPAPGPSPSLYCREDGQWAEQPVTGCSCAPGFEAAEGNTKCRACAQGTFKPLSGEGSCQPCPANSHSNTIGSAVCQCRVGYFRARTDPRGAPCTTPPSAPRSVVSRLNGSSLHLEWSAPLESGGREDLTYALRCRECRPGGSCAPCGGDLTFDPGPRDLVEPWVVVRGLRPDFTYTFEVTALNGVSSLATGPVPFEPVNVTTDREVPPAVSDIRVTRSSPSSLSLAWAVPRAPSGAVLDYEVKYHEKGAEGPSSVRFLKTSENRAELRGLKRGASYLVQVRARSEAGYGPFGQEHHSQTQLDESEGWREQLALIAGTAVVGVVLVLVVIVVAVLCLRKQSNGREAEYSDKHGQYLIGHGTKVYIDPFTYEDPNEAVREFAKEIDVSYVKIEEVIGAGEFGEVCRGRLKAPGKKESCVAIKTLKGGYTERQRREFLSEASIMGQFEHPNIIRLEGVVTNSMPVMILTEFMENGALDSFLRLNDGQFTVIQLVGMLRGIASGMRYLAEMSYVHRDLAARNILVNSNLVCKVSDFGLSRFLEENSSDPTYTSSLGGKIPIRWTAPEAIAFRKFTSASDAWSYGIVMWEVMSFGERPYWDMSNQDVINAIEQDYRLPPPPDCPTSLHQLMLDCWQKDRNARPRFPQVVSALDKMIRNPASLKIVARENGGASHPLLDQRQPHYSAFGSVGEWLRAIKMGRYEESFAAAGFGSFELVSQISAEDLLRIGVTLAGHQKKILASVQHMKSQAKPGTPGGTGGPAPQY
# [7] = target: T4, Ephrin type-B receptor 4 (Homo sapiens); conditions: at 10 µM
# [8] = target: Receptor tyrosine-protein kinase erbB-4 (Homo sapiens) (UniProt Q15303); conditions: at 1 µM
# Chain of Receptor tyrosine-protein kinase erbB-4 (Homo sapiens) (Q15303 whole entry): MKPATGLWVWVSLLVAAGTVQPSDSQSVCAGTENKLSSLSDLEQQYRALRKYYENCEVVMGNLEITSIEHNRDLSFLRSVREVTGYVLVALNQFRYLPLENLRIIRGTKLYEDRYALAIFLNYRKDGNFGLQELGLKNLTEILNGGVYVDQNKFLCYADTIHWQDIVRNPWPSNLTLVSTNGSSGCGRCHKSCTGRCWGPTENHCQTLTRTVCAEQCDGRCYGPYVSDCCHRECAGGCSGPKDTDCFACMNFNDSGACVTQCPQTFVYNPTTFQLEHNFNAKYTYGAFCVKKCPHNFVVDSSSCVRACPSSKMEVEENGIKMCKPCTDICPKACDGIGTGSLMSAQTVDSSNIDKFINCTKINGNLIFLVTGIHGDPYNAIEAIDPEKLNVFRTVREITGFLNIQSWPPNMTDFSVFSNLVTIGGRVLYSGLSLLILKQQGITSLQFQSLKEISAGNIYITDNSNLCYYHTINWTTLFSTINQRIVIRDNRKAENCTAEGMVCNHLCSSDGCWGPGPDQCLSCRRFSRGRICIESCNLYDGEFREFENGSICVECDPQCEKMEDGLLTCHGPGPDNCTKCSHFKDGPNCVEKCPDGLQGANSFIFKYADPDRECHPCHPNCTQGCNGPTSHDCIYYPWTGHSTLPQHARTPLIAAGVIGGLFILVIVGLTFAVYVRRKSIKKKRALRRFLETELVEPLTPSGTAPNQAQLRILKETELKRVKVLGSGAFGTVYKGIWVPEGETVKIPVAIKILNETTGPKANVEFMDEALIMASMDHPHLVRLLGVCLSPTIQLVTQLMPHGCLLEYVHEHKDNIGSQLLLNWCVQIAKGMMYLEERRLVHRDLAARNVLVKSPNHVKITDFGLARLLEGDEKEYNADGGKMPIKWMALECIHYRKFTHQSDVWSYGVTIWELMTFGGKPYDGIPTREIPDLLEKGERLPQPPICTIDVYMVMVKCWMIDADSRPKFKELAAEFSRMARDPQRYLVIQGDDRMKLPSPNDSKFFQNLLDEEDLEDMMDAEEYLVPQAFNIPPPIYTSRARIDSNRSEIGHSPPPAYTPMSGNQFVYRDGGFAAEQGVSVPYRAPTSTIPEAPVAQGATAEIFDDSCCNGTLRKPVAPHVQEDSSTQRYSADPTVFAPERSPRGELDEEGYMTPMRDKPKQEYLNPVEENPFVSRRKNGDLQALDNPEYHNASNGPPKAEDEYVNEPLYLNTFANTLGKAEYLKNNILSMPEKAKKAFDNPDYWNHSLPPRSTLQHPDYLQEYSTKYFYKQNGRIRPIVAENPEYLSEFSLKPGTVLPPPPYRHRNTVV
# [9] = target: Receptor tyrosine-protein kinase erbB-4 (Homo sapiens) (UniProt Q15303); conditions: at 10 µM
# [10] = target: Focal adhesion kinase 1 (Homo sapiens) (UniProt Q05397); conditions: at 1 µM
# Chain of Focal adhesion kinase 1 (Homo sapiens) (Q05397 2-1052 limits assumed): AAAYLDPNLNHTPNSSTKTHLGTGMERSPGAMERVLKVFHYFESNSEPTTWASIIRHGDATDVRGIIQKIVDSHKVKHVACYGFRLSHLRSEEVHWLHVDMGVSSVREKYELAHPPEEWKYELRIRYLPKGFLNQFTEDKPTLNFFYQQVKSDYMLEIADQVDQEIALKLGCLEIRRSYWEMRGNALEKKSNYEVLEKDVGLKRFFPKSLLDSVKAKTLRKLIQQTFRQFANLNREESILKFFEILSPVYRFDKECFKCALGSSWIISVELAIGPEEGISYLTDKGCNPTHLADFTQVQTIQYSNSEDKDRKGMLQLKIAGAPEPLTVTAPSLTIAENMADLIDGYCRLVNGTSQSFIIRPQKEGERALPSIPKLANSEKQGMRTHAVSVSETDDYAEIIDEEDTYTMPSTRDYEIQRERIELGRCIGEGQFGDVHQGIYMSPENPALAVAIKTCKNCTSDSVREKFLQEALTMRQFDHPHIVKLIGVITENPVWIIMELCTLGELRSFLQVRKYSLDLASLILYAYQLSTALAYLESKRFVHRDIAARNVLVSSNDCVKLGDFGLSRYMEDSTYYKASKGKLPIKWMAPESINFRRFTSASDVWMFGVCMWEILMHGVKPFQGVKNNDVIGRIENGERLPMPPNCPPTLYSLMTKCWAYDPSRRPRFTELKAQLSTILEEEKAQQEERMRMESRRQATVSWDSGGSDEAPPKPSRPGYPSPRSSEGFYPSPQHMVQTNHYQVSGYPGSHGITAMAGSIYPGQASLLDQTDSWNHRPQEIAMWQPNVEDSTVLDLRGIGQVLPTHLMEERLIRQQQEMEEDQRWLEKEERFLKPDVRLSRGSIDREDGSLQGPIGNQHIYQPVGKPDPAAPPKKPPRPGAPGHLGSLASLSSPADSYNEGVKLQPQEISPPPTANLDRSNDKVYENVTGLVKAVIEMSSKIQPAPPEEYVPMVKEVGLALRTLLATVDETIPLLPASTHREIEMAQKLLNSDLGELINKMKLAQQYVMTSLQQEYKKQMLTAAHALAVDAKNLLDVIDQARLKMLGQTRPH
smiles,measurement,setting,value
CC(=O)O/N=C1\C(=C2\C(=O)Nc3cc(Br)ccc32)Nc2ccccc21,residual activity,[1],47%
same,residual activity,[2],103%
same,residual activity,[3],60%
same,residual activity,[4],107% (inactive)
same,residual activity,[5],107%
same,residual activity,[6],71%
same,residual activity,[7],65%
same,residual activity,[8],96%
same,residual activity,[9],90%
same,residual activity,[10],95%
